A short description of assay [1]: nuclear p53 accumulation, HPV+ cells – imaging, p53-positive nuclei imaging, 24 h, 48 h (AID 1508601). The note with it: 24/48 h.
Assay [2] deals with Cellular tumor antigen p53 (Homo sapiens) (UniProt P04637). Described as above. The following applies: 24/48 h, stronger effect = higher value.
[3] abbreviates: measured here: cell number at 24 h, Library stock concentration: 3.33 mM.
[4] abbreviates: measured here: cell number at 48 h, Library stock concentration: 3.33 mM.
[5] abbreviates: Library stock concentration: 3.33 mM.
Where [6] appears, read: measured here: p53 positive nuclei at 24 h, Library stock concentration: 3.33 mM.
Setting [7] is: measured here: cell number at 24 h, concentration not given here.
[8] abbreviates: measured here: cell number at 48 h, concentration not given here.
Where [9] appears, read: measured here: p53 positive nuclei at 24 h, concentration not given here.
Where [10] appears, read: measured here: cell number at 24 h, Library stock concentration: 80 uM.
The mark [11] stands for this setting: measured here: cell number at 24 h, Library stock concentration: 400 uM.
Where [12] appears, read: measured here: cell number at 24 h, Library stock concentration: 2 mM.
The mark [13] stands for this setting: measured here: cell number at 24 h, Library stock concentration: 10 mM.
Setting [14] is: measured here: cell number at 48 h, Library stock concentration: 80 uM.
The mark [15] stands for this setting: measured here: cell number at 48 h, Library stock concentration: 400 uM.
[16] abbreviates: measured here: cell number at 48 h, Library stock concentration: 2 mM.
Where [17] appears, read: measured here: cell number at 48 h, Library stock concentration: 10 mM.
Setting [18] is: Library stock concentration: 80 uM.
The mark [19] stands for this setting: Library stock concentration: 400 uM.
Setting [20] is: Library stock concentration: 2 mM.
[21] abbreviates: Library stock concentration: 10 mM.
Where [22] appears, read: measured here: p53 positive nuclei at 24 h, Library stock concentration: 80 uM.
Where [23] appears, read: measured here: p53 positive nuclei at 24 h, Library stock concentration: 400 uM.
Setting [24] is: measured here: p53 positive nuclei at 24 h, Library stock concentration: 2 mM.
The mark [25] stands for this setting: measured here: p53 positive nuclei at 24 h, Library stock concentration: 10 mM.

Values joined by “and” are separate entries in the source; they are usually repeats but may differ in a detail not shown here. Equal entries are not always repeated. The whole screen tested about 5,700 compounds, of which about 85 (1%) were called active. Rule as the data show it: active = p53-positive nuclei above about 36% (passing the limit was not always enough); inactive = the rest. For the sample, actives were picked, then their nearest neighbours and some compounds at random.

Chain of Cellular tumor antigen p53 (Homo sapiens) (P04637 whole entry, looked up): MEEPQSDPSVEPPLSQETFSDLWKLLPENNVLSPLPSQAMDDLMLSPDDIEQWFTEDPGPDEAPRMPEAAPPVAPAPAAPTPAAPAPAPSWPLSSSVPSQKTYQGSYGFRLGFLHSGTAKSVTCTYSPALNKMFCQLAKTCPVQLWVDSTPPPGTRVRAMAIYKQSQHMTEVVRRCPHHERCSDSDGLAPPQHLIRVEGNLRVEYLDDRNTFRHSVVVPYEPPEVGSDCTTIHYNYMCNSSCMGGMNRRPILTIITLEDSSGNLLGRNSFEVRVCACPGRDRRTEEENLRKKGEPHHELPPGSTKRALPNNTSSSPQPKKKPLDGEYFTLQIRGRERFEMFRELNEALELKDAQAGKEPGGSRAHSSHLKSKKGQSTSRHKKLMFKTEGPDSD

Consider `CCc1cc2c(cc1CC)CC(NCC(O)c1ccc(O)c3[nH]c(=O)ccc13)C2` (configuration not stated), for which the nuclei count, normalised in assay [1] (setting [3]) was 112%; in assay [1] (setting [4]) it was 110%. Besides, the p53-positive nuclei, normalised in assay [2] (setting [5]) was -0.298% (inactive); in assay [2] (setting [6]) it was -0.54%.

For the compound `CCCCC[C@H](O)/C=C/[C@H]1[C@H](O)CC(=O)[C@@H]1C/C=C\CCCC(=O)OC`, the nuclei count, normalised amounted to 111% in assay [1] (setting [7]) and 106% in assay [1] (setting [8]). The p53-positive nuclei, normalised in assay [2] (concentration not given here) was -0.0657% (inactive); in assay [2] (setting [9]), 0.249%.

In the case of `CCC(CC)(NC(=O)C(C)C)C(=O)NC(CCCN=C(N)N)C(=O)NC1(C(=O)NC(c2ccc(F)cc2)c2ccc(F)cc2)CCCC1` (configuration not stated), the nuclei count, normalised in assay [1] (setting [3]) amounted to 107%; in assay [1] (setting [4]), 102%. For the same compound, the p53-positive nuclei, normalised in assay [2] (setting [5]) was -0.0557% (inactive); in assay [2] (setting [6]), -0.115%.

On to `c1ccc(-c2nc3c(cnn3C3CCCCC3)[nH]2)c(Cn2cccn2)c1`, for which the figures for the nuclei count, normalised in assay [1] (setting [7]) and in assay [1] (setting [8]) were 106% and 110%, respectively. Moreover, the p53-positive nuclei, normalised in assay [2] (concentration not given here) was -0.0852% (inactive); in assay [2] (setting [9]), 0.144%.

On to `CN(C)c1ccc(C(=O)NCCCCCC(=O)NO)cc1`, for which the results for the nuclei count, normalised in assay [1] (setting [7]) and in assay [1] (setting [8]) were 110% and 106%, respectively. The p53-positive nuclei, normalised in assay [2] (concentration not given here) is 0.149% (inactive); in assay [2] (setting [9]), 0.257%.

Turning to `CC(/C=C/C(=O)NO)=C\[C@@H](C)C(=O)c1ccc(N(C)C)cc1`, the nuclei count, normalised in assay [1] (setting [7]) was found to be 53.4%; in assay [1] (setting [8]), 27.6%. Besides, the p53-positive nuclei, normalised in assay [2] (concentration not given here) was 55.3% (active); in assay [2] (setting [9]), 61.3%.

Consider `CN(C)c1ccc(C(=O)NCCCCCCC(=O)NO)cc1`, for which the nuclei count, normalised worked out at 54.1% in assay [1] (setting [3]), 116% in assay [1] (setting [7]), 44.8% in assay [1] (setting [4]) and 100% in assay [1] (setting [8]). Moreover, the p53-positive nuclei, normalised in assay [2] (setting [5]) is 25% (inactive); in assay [2] (concentration not given here), 0.296% (inactive); in assay [2] (setting [6]), 45%; in assay [2] (setting [9]), 0.159%.

As for `CC(C=CC(=O)NO)=CC(C)C(=O)c1ccc(N(C)C)cc1` (configuration not stated), the nuclei count, normalised in assay [1] (setting [3]) was found to be 35.3%; in assay [1] (setting [4]) it was 21.2%. For the same compound, the p53-positive nuclei, normalised in assay [2] (setting [5]) is 88.9% (active); in assay [2] (setting [6]), 74.9%.

For the compound `COC(=O)c1c(NC(=O)CC2SC(=N)NC2=O)sc(C)c1C` (configuration not stated), the nuclei count, normalised was 98.4% in assay [1] (setting [10]); 104% in assay [1] (setting [11]); 101% in assay [1] (setting [12]); 101% in assay [1] (setting [13]); 108% in assay [1] (setting [14]); 108% in assay [1] (setting [15]). In addition, the nuclei count, normalised in assay [1] (setting [16]) was 106%; in assay [1] (setting [17]), 99.8%. The p53-positive nuclei, normalised in assay [2] (setting [18]) is -0.137% (inactive); in assay [2] (setting [19]), -0.126% (inactive); in assay [2] (setting [20]) it was -0.195% (inactive); in assay [2] (setting [21]), -0.114% (inactive); in assay [2] (setting [22]), -0.000422%; in assay [2] (setting [23]), -0.116%. The p53-positive nuclei, normalised in assay [2] (setting [24]) was -0.00728%; in assay [2] (setting [25]), -0.004%.

Regarding `C[C@]1(C(=O)Nc2ccc(F)nc2)CCCN1c1nc(Nc2cc(C3CC3)[nH]n2)c2cccn2n1`, the values for the nuclei count, normalised in assay [1] (setting [3]) and in assay [1] (setting [4]) were 46.1% and 30.3%, respectively. Also, the p53-positive nuclei, normalised in assay [2] (setting [5]) is -0.488% (inactive); in assay [2] (setting [6]), -0.0691%.

With `CN1CCN(c2ccc(Nc3c4ccccc4nc4ccccc34)cc2)CC1`, the nuclei count, normalised in assay [1] (measured here: cell number at 24 h, Library stock concentration: 46 uM) was found to be 95.9%; in assay [1] (setting [10]) it was 110%; in assay [1] (measured here: cell number at 24 h, Library stock concentration: 278 uM), 90.1%; in assay [1] (setting [11]), 95.8%; in assay [1] (measured here: cell number at 24 h, Library stock concentration: 1.67 mM), 79.3%; in assay [1] (setting [12]), 52.3%. The nuclei count, normalised in assay [1] (setting [13]) is 32.6% and 36.6%; in assay [1] (measured here: cell number at 48 h, Library stock concentration: 46 uM), 96.2%; in assay [1] (setting [14]), 109%; in assay [1] (measured here: cell number at 48 h, Library stock concentration: 278 uM), 93.5%; in assay [1] (setting [15]), 103%; in assay [1] (measured here: cell number at 48 h, Library stock concentration: 1.67 mM), 81%. In addition, the nuclei count, normalised in assay [1] (setting [16]) is 48.7%; in assay [1] (setting [17]) it was 18.8% and 22%. The p53-positive nuclei, normalised is -0.136% (inactive) in assay [2] (Library stock concentration: 46 uM); -0.131% (inactive) in assay [2] (setting [18]); -0.255% (inactive) in assay [2] (Library stock concentration: 278 uM); -0.231% (inactive) in assay [2] (setting [19]); -0.00204% (inactive) in assay [2] (Library stock concentration: 1.67 mM); 5.16% (inactive) in assay [2] (setting [20]). Besides, the p53-positive nuclei, normalised was 53.2% (active) and 55.4% (active) in assay [2] (setting [21]); -0.145% in assay [2] (measured here: p53 positive nuclei at 24 h, Library stock concentration: 46 uM); -0.0662% in assay [2] (setting [22]); -0.137% in assay [2] (measured here: p53 positive nuclei at 24 h, Library stock concentration: 278 uM); -0.059% in assay [2] (setting [23]); 0.126% in assay [2] (measured here: p53 positive nuclei at 24 h, Library stock concentration: 1.67 mM). The p53-positive nuclei, normalised is 13.1% in assay [2] (setting [24]); 88.3% and 79.2% in assay [2] (setting [25]).

With `CNC(=O)c1nn(C)c2c1C(C)(C)Cc1cnc(Nc3ccc(N4CCN(C)CC4)cc3)nc1-2`, the results for the nuclei count, normalised in assay [1] (setting [3]) and in assay [1] (setting [4]) were 62.7% and 44%, respectively. For the same compound, the p53-positive nuclei, normalised in assay [2] (setting [5]) was 0.155% (inactive); in assay [2] (setting [6]), 0.144%.

On to `C=CC(=O)Nc1cccc(Oc2nc(Nc3ccc(N4CCN(C)CC4)cc3)ncc2Cl)c1`, for which the figures for the nuclei count, normalised in assay [1] (setting [3]) and in assay [1] (setting [4]) were 64.1% and 64.3%, respectively. For the same compound, the results for the p53-positive nuclei, normalised in assay [2] (setting [5]) and in assay [2] (setting [6]) were -0.197% (inactive) and -0.375%, respectively.

For the origin of these results see PubChem BioAssay AID1508601 (ICCB-Longwood Screening Facility, Harvard Medical School, 2020).
